The sequences below were run on MILI (PIWIL2) piRISC loaded with L1MC piRNA (26 nt) (assay: pre-steady-state target cleavage rate (min^-1); guide: L1MC piRNA 5'p-UAACUAAAUACUAUGCAAGCUGUAGG; MIWI and MILI are mouse PIWI proteins and EfPiwi is from a freshwater sponge; tags in brackets are library labels; higher = faster piRNA-guided slicing of the target). Conditions: auxiliary factor: none (no GTSF1).
In short: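 Cleave-'n-Seq: 1 nM active affinity-purified piRISC with one synthetic guide and 0.1 nM transcribed, DNA-blocked target RNA library were mixed, with or without 500 nM GTSF1 partner protein, in HEPES–potassium acetate buffer at 33 °C for 0–8 or 0–960 min. Uncleaved targets were sequenced and normalised to depth and to weakly complementary targets, three trials were pooled, and k3 was capped at 0.0001 min^-1. The pre-steady-state cleavage rate was fitted […].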

pre-steady-state target cleavage rate, < 0.0001:
UCCUGGAUGUCGAAGCAUAGAAUUUACUUA, UCCUGGAACAGCUUGCUAUCAUAAAUCAAA [g15:g23:cont:t1A], UCCUGGAUGUCGAACGUAAGUAUUUAGUAUA, UCCUGGAUGUCGAACGAAAGUAUAUAGUUA, UCCUGGAUGUCGAUCCAUAGUAUUUUGUUA, UCCUGGAUGUCGAACGUAUGCUAUUUAGUUA
